From PubChem BioAssay
The list is not random: actives were taken first. Their share in the collection is about 27%.
Cav3 T inh: Cav3.2 calcium influx blockers – cell-based, Fluo-4 calcium fluorescence, FDSS, MLSMR library, primary screen; Cav3.2-expressing cells; hits give low values; B-score at 10 µM; 100,000 tested, 4% active; AID 449739, 2010;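 active = single-dose well whose peak fluorescence ratio is a statistical outlier from its plate by either plate-standardised score or position-corrected B-score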
CYP2C19 act: human CYP2C19 activators, primary screen, biochemical, luminescence. Cytochrome P450 2C19 (Homo sapiens), P33261. recombinant CYP2C19, luciferin-H EGE luminescence; hits give high values; 0 = fully inhibited enzyme, 1 = untreated enzyme. activation factor at 5 µM. 96,000 tested, under 10 active. AID 1025, 2008;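 active = activation factor of at least 2 at 5 µM in the primary screen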
CYP2C19 inhib: blockers of cytochrome P450 2C19 activity – biochemical, luminescence, ADME assay, primary screen; P33261; CYP2C19 Supersomes, luciferin-H EGE luminescence, 30 min; inhibition, % at 5 µM; 96,000 tested, 21% active;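 active = CYP2C19 inhibition above a set limit at 5 µM in the primary screen, cut at about 50% in these data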
CYP2C9 activ: human CYP2C9 activators, primary screen, biochemical, luminescence; Cytochrome P450 2C9 (Homo sapiens), P11712; recombinant CYP2C9, luciferin-H conversion; hits give high values; factor 1 = untreated enzyme, 0 = blocked; activation factor at 5 µM; 96,000 tested, 1.4% active;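 active = activation factor of 2 or more for CYP2C9 at a 5 µM dose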
Target sequence (P11712 whole entry, looked up): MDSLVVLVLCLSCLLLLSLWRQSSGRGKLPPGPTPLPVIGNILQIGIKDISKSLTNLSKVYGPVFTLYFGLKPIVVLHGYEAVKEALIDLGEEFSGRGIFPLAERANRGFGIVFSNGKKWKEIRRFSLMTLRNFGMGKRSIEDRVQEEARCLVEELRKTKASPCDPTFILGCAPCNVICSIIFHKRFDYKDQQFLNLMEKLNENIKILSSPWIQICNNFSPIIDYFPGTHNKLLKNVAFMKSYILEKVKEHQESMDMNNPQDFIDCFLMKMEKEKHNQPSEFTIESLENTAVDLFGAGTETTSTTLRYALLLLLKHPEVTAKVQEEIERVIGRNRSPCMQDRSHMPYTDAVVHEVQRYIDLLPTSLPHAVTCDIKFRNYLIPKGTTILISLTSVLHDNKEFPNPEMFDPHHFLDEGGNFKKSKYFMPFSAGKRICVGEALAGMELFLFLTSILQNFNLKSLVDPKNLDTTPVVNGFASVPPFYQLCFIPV
CYP2C9 inhib: blockers of cytochrome P450 2C9 activity – biochemical, luminescence, ADME assay, primary screen. P11712. CYP2C9 Supersomes, luciferin-H conversion. inhibition, % at 5 µM. 96,000 tested, 20% active. AID 777, 2007;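 active = blocking of liver enzyme CYP2C9 beyond about 50% at 5 µM, limit read from the data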
Of the large screens only hits and unclear results are named; the others gave an inactive call.

CCCCn1c(NC(=O)c2ccc(Br)o2)c(S(=O)(=O)c2ccccc2)c2nc3ccccc3nc21	CYP2C9 inhib 83
Cc1ccnc2c(N3C(=O)C4C5c6ccccc6C(c6ccccc65)C4C3=O)cccc12 (stereo not drawn)	none
NCC1CCC(C(=O)Oc2ccc(CCC(=O)O)cc2)CC1 (stereo not drawn)	none (no result: CYP2C19 act, CYP2C19 inhib, CYP2C9 activ, CYP2C9 inhib)
c1ccc(-c2nnc3ccc(N4CCCC4)nn23)cc1	none
CCOC(=O)N1CCC(NC(=O)CCc2c(C)nc3nc(C)nn3c2C)CC1	none (no result: Cav3 T inh)
COc1ccc(NC(=O)CCCNS(=O)(=O)c2cccs2)cc1	CYP2C19 inhib 72
COc1ccc(CCNC(=O)CSc2nc(N)c3c(C)c(C)oc3n2)cc1OC	CYP2C19 inhib 62
CC(C)CCNC(=O)C1CCCCN1S(=O)(=O)c1ccc(F)cc1 (stereo not drawn)	none
COC(=O)C1=C(C)N=C2SCCC(=O)N2C1c1cc(Br)ccc1OC (stereo not drawn)	none
Cc1ccc(C(O)c2nccn2C)o1 (stereo not drawn)	none
O=C(Nc1nccs1)c1ccccc1N=Cc1ccccc1	CYP2C19 inhib 93, CYP2C9 inhib 80
COc1ccc(OCCn2c(NC(=O)c3ccco3)nc3ccccc32)cc1	none
O=C(CN1CCC(NC(=O)Cc2ccccc2)CC1)Nc1cccc2ccccc12	none
c1ccc(-n2cnnc2SCc2nc3ccccc3s2)cc1	none
CCOc1ccc(NC(=O)c2cccc3c2C(=O)N(Cc2cccnc2)C3)cc1	CYP2C9 inhib 77
CC(C)(C)C1CC=C2C(C#N)=C(N)C(C#N)(C#N)C(c3cccs3)C2C1 (stereo not drawn)	CYP2C19 inhib 57, CYP2C9 inhib 90 (no result: Cav3 T inh)
O=C(CSc1nnc(Cc2ccccc2)o1)N1CCCc2ccccc21	Cav3 T inh -3.88
CC(C)C(NC(=O)C12CC3CC(CC(C3)C1)C2)C(=O)O (stereo not drawn)	none
CCc1ccccc1SCc1noc(C(=O)NCC2CCCO2)c1C(=O)O (stereo not drawn)	none
CC(C)(C)C(=O)C(Cc1ccccc1Cl)n1cncn1 (stereo not drawn)	CYP2C19 inhib 59.5
Cc1ccsc1C(=O)Nc1ccc(C(=O)O)cc1	CYP2C19 inhib 92.1, CYP2C9 inhib 57.4
CCc1ccc(OCc2nnc(SCCN3CCOCC3)n2C)cc1	none
CCN(CC)S(=O)(=O)c1ccc(Cc2ncc(C(F)(F)F)cc2Cl)s1	Cav3 T inh -3.7, CYP2C19 inhib 83, CYP2C9 inhib 59
Cc1ccc(SC/C(O)=C(\C#N)c2nc3ccccc3s2)cc1	Cav3 T inh -4.37, CYP2C19 inhib 53.5, CYP2C9 inhib 99.7
CCOC(=O)N1CCN(C2CC(=O)N(c3ccc(F)cc3)C2=O)CC1 (stereo not drawn)	none
CCc1nnc(NC(=O)CSc2nnc(Cc3ccccc3)n2-c2ccccc2)s1	Cav3 T inh -4.5
Cc1ccc(S(=O)(=O)N/N=C/c2cc(Br)c(C)o2)cc1	CYP2C9 inhib 97
COc1cccc(C(=O)O/N=C/c2ccc(Sc3ccc(C)cc3)nc2)c1	none
CCN(CCCNC(=O)CCCn1c(=O)[nH]c2ccccc2c1=O)c1cccc(C)c1	Cav3 T inh -5.5, CYP2C9 inhib 61.6
Cc1ccc(NC(=O)NC(=O)CSc2nnnn2C)c(C)c1	none
COC(=O)C1=C(C)N=C2SC(C#N)=C(N)N2C1c1cc(OC)c(OC)c(OC)c1 (stereo not drawn)	CYP2C19 inhib 87, CYP2C9 inhib 93
COc1c(F)c(F)c(C(=O)Nc2ccccc2N2CCN(C(=O)C(C)C)CC2)c(F)c1F	CYP2C19 inhib 61.3, CYP2C9 inhib 77.6
O=S(=O)(NCC1CCCO1)c1ccc(S(=O)(=O)N(Cc2ccccc2F)C2CCCCC2)cc1 (stereo not drawn)	none (no result: CYP2C19 act, CYP2C19 inhib, CYP2C9 activ, CYP2C9 inhib)
CC(C)C(=O)N1CCN(c2c(Cl)cccc2[N+](=O)[O-])CC1	none
CNC(=S)NN(c1ccccc1)c1ccccc1	CYP2C19 inhib 78
O=C(NCc1ccc2c(c1)OCO2)c1cccc(F)c1	CYP2C19 inhib 99, CYP2C9 inhib 66
CCOC(=O)CCCNC(=O)CN1C(=O)NC2(CCCCCC2)C1=O	none
CCOC(=O)COc1ccc(C(=O)NC2CCCCC2)cc1	CYP2C9 activ 3
CCOc1cccc2cc(C(=O)N3CCN(C/C=C/c4ccccc4)CC3)c(=O)oc12	none (no result: CYP2C19 act, CYP2C19 inhib, CYP2C9 activ, CYP2C9 inhib)
CCOC(=O)C1CCCN(C(=O)C2c3ccccc3Oc3ccccc32)C1 (stereo not drawn)	Cav3 T inh -5.8, CYP2C19 inhib 97, CYP2C9 inhib 64
CC(Sc1nc2ccccc2o1)C(=O)O (stereo not drawn)	none
CS(=O)(=O)c1ccccc1COC(=O)Nc1ccc(Cl)cc1	CYP2C19 inhib 69
O=C(N/N=C/c1cccs1)C1COc2ccccc2O1 (stereo not drawn)	CYP2C19 inhib 82
COC(=O)CN1C(=O)Nc2ccc(Br)cc2C1c1ccccc1Cl (stereo not drawn)	none
O=C(OCn1ncc(Cl)c(Cl)c1=O)c1ccc(F)cc1	none
CN1C(=O)C2(c3ccccc31)N(C)CC(c1ccccc1)C21SC(=S)N(Cc2ccco2)C1=O (stereo not drawn)	none
O=C(c1cc(-c2cccc(O)c2)on1)N1CCOCC1	CYP2C19 inhib 59
COc1ccc(C(=O)N2CCN(Cc3ccccc3C)CC2)cc1OC	none
CC(NC(=O)CCl)c1ccc(Cl)c(Cl)c1 (stereo not drawn)	CYP2C19 inhib 86
CC1CC(=O)C2=C(C1)Nc1ccccc1N=C2 (stereo not drawn)	none
O=C(NCc1ccccc1)c1c[nH]c2cc3c(cc2c1=O)OCCO3	none (no result: CYP2C19 act, CYP2C19 inhib, CYP2C9 activ, CYP2C9 inhib)
Cc1nn(-c2ccccc2)c(C)c1/C=N/NC(=O)c1cc(-c2ccc(Br)s2)[nH]n1	CYP2C19 inhib 77, CYP2C9 inhib 84
CCn1c(O)c(N=NC(=O)CNC(=O)/C=C/c2ccco2)c2ccccc21	CYP2C19 inhib 50, CYP2C9 inhib 65
CCC(Sc1nncn1C)C(=O)Nc1ccccc1OC (stereo not drawn)	none
CSc1cc(-c2ccc(Cl)cc2)c(C(=O)NC(C)C)s1	CYP2C19 inhib 69 (no result: Cav3 T inh)
Cc1ccc2nc(-c3cccc(S(=O)(=O)N(C)C)c3)cn2c1	none
Cn1c(=O)c(=O)n(C)c2cc(S(=O)(=O)Nc3ccc(OC(F)(F)F)cc3)ccc21	CYP2C19 inhib 82.3, CYP2C9 inhib 91.4
NC(=O)C1CCN(C(=S)c2cccs2)CC1	none
COc1ccc(CCNS(=O)(=O)c2ccc3c(c2)n(C)c(=O)c(=O)n3C)cc1OC	none
O=C(Nc1cccc(-c2nnc(-c3ccco3)o2)c1)C(c1ccccc1)c1ccccc1	CYP2C19 inhib 83.4, CYP2C9 inhib 97.8
CCc1c(C2(O)CCCCC2)[nH]c2ccc(C#N)cc12	none (no result: CYP2C19 act, CYP2C19 inhib, CYP2C9 activ, CYP2C9 inhib)
COC(=O)Cc1cn(-c2ncc(C(F)(F)F)cc2Cl)c2ccccc12	CYP2C19 inhib 74.1, CYP2C9 inhib 70.6
Cc1cccnc1NC(=O)Cn1nc(C)c([N+](=O)[O-])c1C	none
COc1ccc(C[C@@H]2CN3C(=NC[C@@H]3C)N2C[C@H](C)NC(=O)c2ccc(C)c(Br)c2)cc1	none (no result: CYP2C19 act, CYP2C19 inhib, CYP2C9 activ, CYP2C9 inhib)
CCOc1ccc(S(=O)(=O)N2CCN(C(=O)c3cccn3C)CC2)cc1	CYP2C19 inhib 64 (no result: Cav3 T inh)
